Source: PubChem
Only some compounds are listed: those with a hit (about 2.4% of all), similar ones and a draw of the others.
AmpC nodet inh = Promiscuous and Specific Inhibitors of AmpC Beta-Lactamase (assay without detergent); P00811; AmpC nitrocefin hydrolysis, absorbance 480 nm, no detergent; Potency, µM (highest dose often 28.7 µM); hit rate 1.8% among 71,000
Target sequence (P00811 whole entry, looked up): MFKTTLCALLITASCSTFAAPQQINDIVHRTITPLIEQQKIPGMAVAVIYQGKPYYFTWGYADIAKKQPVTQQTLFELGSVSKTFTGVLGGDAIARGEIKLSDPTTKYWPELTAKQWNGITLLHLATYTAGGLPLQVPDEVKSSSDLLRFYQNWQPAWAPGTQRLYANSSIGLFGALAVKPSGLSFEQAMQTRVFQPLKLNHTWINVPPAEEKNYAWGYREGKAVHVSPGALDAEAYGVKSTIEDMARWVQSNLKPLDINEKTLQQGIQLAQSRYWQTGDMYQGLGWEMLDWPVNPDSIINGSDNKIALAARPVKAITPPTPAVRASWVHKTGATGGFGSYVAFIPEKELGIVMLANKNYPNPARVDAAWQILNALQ
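Enzyme, pH 7.0 phosphate. Compound titrations were pre-incubated with AmpC for 15 min at room temperature before nitrocefin (stock 800 uM) addition; product formation was recorded at 480 nm every 20 s for 4 min.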
SmPrx2 inh = Schistosoma Mansoni Peroxiredoxins (Prx2); Schistosoma mansoni peroxiredoxin 2 (Prx2); S. mansoni Prx2 activity coupled to TGR/GSH (TGR is thioredoxin glutathione reductase), NADPH fluorescence loss, qHTS; Potency, µM; hit rate 0.07% among 65,000
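Coupled assay in which S. mansoni TGR passes NADPH reducing equivalents via glutathione to Prx2, which reduces H2O2. Compounds were preincubated 15 min at room temperature with 25 nM TGR/50 nM Prx2 mix. Kinetic NADPH fluorescence loss (ex 365/em 450 nm) was monitored.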
AmpC inh det = Promiscuous and Specific Inhibitors of AmpC Beta-Lactamase (assay with detergent). purified AmpC, nitrocefin hydrolysis with detergent. P00811. Potency, µM (doses to about 28.7 µM). AID 584, 2007. hit rate 0.09% among 71,000; active = well fitted curve in the direction sought with a large enough effect; inconclusive = small, poorly fitted or top-dose-only effect
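E. coli AmpC (5.3 nM) in 20 mM phosphate pH 7.0 with 0.01% Triton X-100, preincubated 15 min RT with compound; nitrocefin (2 uL of 800 uM stock) hydrolysis followed by 480 nm absorbance every 20 s over 4 min.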
Anthrax LT inh = qHTS Assay for Anthrax Lethal Toxin Internalization; hit rate 0.67% among 70,000; AID 912, 2007; Potency, µM (series often up to 40 µM), actives largely listed as inhibitors; Cells, anthrax lethal toxin internalization, FRET ratio (460/530); also: nearly all actives have a fitted effect of over 50% in size
Of the large screens only hits and unclear results are named; the others gave an inactive call; ! = a repeat was not active; [ ] = another dose, or the depositor's remark. Unless noted, calls follow the shape of the full dose curve.

O=c1cc(-c2ccccc2)oc2cc(O)c(O)c(O)c12	AmpC nodet inh 7.9µM, Anthrax LT inh 1.3µM
CCC(C)NC(=O)CCC(=O)Nc1ccc2nc(N3CCOCC3)cc(C)c2c1 (centres undefined)	none
C[C@]12Cc3cn4c(nc3C=C1CC[C@H]1[C@@H]2CC[C@@]2(C)[C@H]1CC[C@@]2(O)C#N)nc1ccccc14	Anthrax LT inh inconclusive
Cc1cc(C)cc(N(CC(=O)N2CCN(c3ccccc3)CC2)S(=O)(=O)c2c(C)noc2C)c1	Anthrax LT inh inconclusive
COc1ccccc1OCC(=O)Nc1oc(-c2ccccc2)c(-c2ccccc2)c1C#N	none
O=c1c(-c2nc3ccccc3o2)c2oc3ccccc3n2c2ccccc12	Anthrax LT inh 13µM
O=c1oc2cc(N=Cc3ccc4c(c3)OCO4)ccc2c2ccccc12	none
Cc1ccc(-c2csc(NC(=O)c3ccno3)n2)cc1	AmpC nodet inh 7.94µM
CCOC(=O)C1CCCN(c2c(NCC3CCCN3CC)c(=O)c2=O)C1 (centres undefined)	AmpC nodet inh 4µM[single pt active]
CCc1ccc(C2C(C#N)=C(N)SC(N)=C2C#N)cc1	Anthrax LT inh 13µM (no result: SmPrx2 inh)
O=C(O)c1ccccc1Nc1cccc(OCc2ccc3ccccc3n2)c1	AmpC nodet inh 16µM![single pt active], Anthrax LT inh 16µM!
CCOc1ccc(N(CC(=O)NC2CCCCC2)S(=O)(=O)c2c(C)noc2C)cc1	none
c1ccc(C(c2ccccc2)N2CC3(CCNCC3)C2)cc1	Anthrax LT inh 10µM
CC(Oc1ccc(Cl)cc1Cl)C(=O)Nc1ccncc1 (centres undefined)	Anthrax LT inh 7.9µM
O=C(c1ccco1)N1CCN(c2nc3ccccc3n3nnnc23)CC1	none
CN(C)[C@@H]1C(=O)C(C(N)=O)=C(O)[C@]2(O)C(=O)C3=C(O)c4c(O)cccc4[C@@](C)(O)[C@@H]3C[C@@H]12	Anthrax LT inh inconclusive
CC(=O)c1ccc(OCC(O)CN2CCN(Cc3ccc4c(c3)OCO4)CC2)cc1 (centres undefined)	AmpC nodet inh 3.98µM[single pt active]
Cc1ccc(-c2nnn(CC(=O)N(c3cccc(F)c3)C(C(=O)NC3CCCC3)c3ccco3)n2)o1 (centres undefined)	AmpC nodet inh 13µM
CCOC(=O)N1CCC(NC(=O)C2CCCN(Cc3nc(-c4cccc(Cl)c4)oc3C)C2)CC1 (centres undefined)	Anthrax LT inh inconclusive
Cc1cc(CN2CCN(CCC#N)CC2)c(O)c(C2(C)CCCCC2)c1	Anthrax LT inh 13µM
CCOC(=O)CN1C(=O)c2ccccc2C1=O	none
O=C(Nc1cccc(-c2nnc(-c3ccccc3)o2)c1)c1ccc(Br)o1	SmPrx2 inh inconclusive, Anthrax LT inh 10µM
Cn1c(=O)n(CC(=O)Nc2ccc(F)cc2)c2ccccc21	none
COc1cc(NC2c3ccccc3C(=O)N2c2ccc(C)cn2)cc(OC)c1OC (centres undefined)	none
Cc1ccc(CNC(=O)CS(=O)Cc2nc(-c3ccccc3C)oc2C)cc1 (centres undefined)	Anthrax LT inh inconclusive
O=C(NCCc1ccccc1)c1ccc(-n2cnnn2)cc1	none
CCC(=O)Oc1ccc2c(C)cc(=O)oc2c1C	SmPrx2 inh inconclusive, Anthrax LT inh inconclusive
COc1ccccc1Oc1ccc2c(c1)C(=O)N(c1ccc(O)cc1)C2=O	AmpC nodet inh 12.6µM[single pt active]
CCN(CC)S(=O)(=O)c1ccc(C(=O)OCCN2C(=O)CCC2=O)cc1	AmpC nodet inh 3.98µM[single pt active]
Cc1cccc(OCC(=O)NCc2ccncc2)c1C	AmpC nodet inh 3.2µM[single pt active]
[N-]=[N+]=[N-]	none (no result: SmPrx2 inh)
CN1C[C@@H](O)[C@@H](O)[C@@H](O)[C@@H]1CO	none
CN1C[C@@H](CS(=O)(=O)N(C)C)C[C@H]2c3cccc4c3c(cn4C)C[C@@H]21	none
COc1ccc(-n2cnc3c(sc4nccc(N(C)C)c43)c2=O)cc1	none (no result: Anthrax LT inh)
CCOc1ccc(N(CC(=O)N2CCc3ccccc32)S(=O)(=O)c2c(C)noc2C)cc1	AmpC nodet inh 3.2µM[single pt active], Anthrax LT inh inconclusive
CC1(C)S[C@@H]2[C@H](NC(=O)Cc3ccccc3)C(=O)N2[C@@H]1C(=O)O	none
CN(C)c1cc(NC(=O)CN2CCOCC2)c2ccccc2n1	AmpC nodet inh 4µM[single pt active]
COc1ccc(-n2nnnc2S(=O)(=O)CC(=O)N2CCCCC2)cc1	SmPrx2 inh inconclusive, Anthrax LT inh 3.16µM
Cc1n[nH]c(C)c1S(=O)(=O)N1CCCC(C(=O)NCc2cccs2)C1 (centres undefined)	none
C[C@@H]1C(=O)O[C@H]2[C@@H](O)[C@@]34[C@H]5C[C@H](C(C)(C)C)[C@@]36[C@H](OC(=O)[C@@H]6O)O[C@@]4(C(=O)O5)[C@@]12O	none
O=C1[C@H]2[C@H]3[C@H](O)[C@H](O)C/C(=N/OC[C@@H](O)COCc4ccco4)[C@@H]3CC[C@@H]2C(=O)N1Cc1ccccc1	none (no result: AmpC nodet inh, SmPrx2 inh, AmpC inh det)
